Inconclusive results are not listed. Activity calls are given as the source filed them. The call rests on the fitted dose curve; in most records, active means well fitted inhibition curve with a large enough effect; inconclusive means small, poorly fitted or top-dose-only effect; inactive means no such curve, though single readings can be large or run the other way.

The nature of this test: qHTS assay for measurement of the activity of small molecule inhibitors on Zika virus induced Caspase-3 activity in human iPSC derived neural progenitor cells (hNPCs) (AID 1224857). Further: % of control where 0% means no effect; nearly all actives have a fitted effect of over 65% in size. To be noted: hNPCs ZIKV-induced caspase-3/7, Caspase-Glo luminescence, 6 h; series mostly up to 45.7 µM. The method in brief:
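hNPCs seeded 350 cells/well, cultured 16–20 h; compounds added 1 h before ZIKV (2 FFU/cell), 37 C 6 h. Caspase-Glo 3/7 luminescence after 30 min RT; % inhibition from induction scaled to uninfected (0%) and infected (100%) wells.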
(In general: Quantitative high-throughput screening tests each substance at several concentrations.)
`CNC(=O)CN(CCN(CCN(CC(=O)[O-])CC(=O)NC)CC(=O)[O-])CC(=O)[O-].O.[Gd+3]`: the call was inactive.

`COCc1c(C(C)C)nc(C(C)C)c(/C=C/[C@@H](O)C[C@@H](O)CC(=O)O)c1-c1ccc(F)cc1`: the call was inactive.

Regarding `C[C@]12C=CC(=O)C=C1[C@@H](F)C[C@@H]1[C@@H]2[C@@H](O)C[C@@]2(C)[C@H]1CC[C@]2(O)C(=O)CO`, the call was inactive.

On to `CC(=O)[C@H]1CC[C@H]2[C@@H]3C[C@H](C)C4=CC(=O)CC[C@]4(C)[C@H]3[C@@H](O)C[C@]12C`, for which the compound was called inactive.

On to `COc1ccc(C2C(=O)c3ccccc3C2=O)cc1`, for which the result was inactive.

`Cc1ccccc1C(=O)Nc1ccc(C(=O)N2CCCC(N(C)C)c3ccccc32)cc1` (stereo unspecified): the result was inactive.

On to `CCn1cc(C(=O)O)c(=O)c2cnc(N3CCCC3)nc21`, for which the activity change, negative = inhibition is -4.24% [at 9.06 µM] (inactive).

Turning to `CC(=O)N(O)CCCCCNC(=O)CCC(=O)N(O)CCCCCNC(=O)CCC(=O)N(O)CCCCCN`, the compound was called inactive.

Regarding `COc1ccc(OC)c(C(O)CNC(=O)CN)c1` (stereo unspecified), the result was inactive.

For `CN1CCC[C@@H]1c1cccnc1`, the compound was called inactive.

As to `OC[C@H]1O[C@@H](n2cnc3c(=S)nc[nH]c32)[C@H](O)[C@@H]1O`, the call was inactive.

With `CCCCCCCCCCOCC(O)CN` (stereo unspecified), the call was inactive.

In the case of `CC(=O)OCC(=O)[C@@]12OC(C)(C)O[C@@H]1C[C@H]1[C@@H]3C[C@H](F)C4=CC(=O)C=C[C@]4(C)[C@@]3(F)[C@@H](O)C[C@@]12C`, the outcome was inactive.

As for `Cc1cc2c(cc1CC(=O)c1sccc1S(=O)(=O)Nc1onc(C)c1Cl)OCO2`, the compound was called inactive.

On to `CC(C)(C)NC(=O)[C@@H]1CN(Cc2cccnc2)CCN1C[C@@H](O)C[C@@H](Cc1ccccc1)C(=O)N[C@H]1c2ccccc2C[C@H]1O`, for which the result was inactive.

Regarding `COC(=O)C1=C(C)NC(C)=C(C(=O)O[C@@H]2CCCN(Cc3ccccc3)C2)[C@@H]1c1cccc([N+](=O)[O-])c1`, the compound was classed as inactive.

Take `Cc1onc(-c2c(Cl)cccc2Cl)c1C(=O)N[C@@H]1C(=O)N2[C@@H]1SC(C)(C)[C@@H]2C(=O)O`: the result was inactive.

Regarding `CCCCOc1cc(C(=O)NCCN(CC)CC)c2ccccc2n1`, the call was inactive.

Turning to `COC(=O)CCc1ccc(OCC(O)CNC(C)C)cc1` (stereo unspecified), the compound was called inactive.

Consider `CNCCC=C1c2ccccc2CCc2ccccc21`, for which the compound was classed as inactive.

Turning to `CN1CCN(C(c2ccccc2)c2ccccc2)CC1`, the compound was called inactive.

As for `CC1(C)O[C@@H]2C[C@H]3[C@@H]4C[C@H](F)C5=CC(=O)C=C[C@]5(C)[C@H]4[C@@H](O)C[C@]3(C)[C@]2(C(=O)CO)O1`, the result was inactive.

For `CC(C)n1nc(-c2cc3cc(O)ccc3[nH]2)c2c(N)ncnc21`, the outcome was inactive.

`CC1=C(C(=O)O)N2C(=O)[C@@H](NC(=O)[C@H](N)c3ccc(O)cc3)[C@H]2SC1`: the call was inactive.

Consider `CCCCCCCCCCCCCCNCCO`, for which the compound was called inactive.

With `O=c1[nH]c(=O)n([C@H]2CCCO2)cc1F`, the compound was classed as inactive.

With `C=C(CC)C(=O)c1ccc(OCC(=O)O)c(Cl)c1Cl`, the compound was called inactive.

For the compound `CC1(C)OC[C@@H](COC(=O)CCc2ccc(OC[C@@H](O)CNCCNC(=O)N3CCOCC3)cc2)O1`, the outcome was inactive.

Turning to `CC(=O)c1ccc2c(c1)N(CCCN1CCC(CCO)CC1)c1ccccc1S2`, the compound was classed as inactive.

With `COc1cc(NS(C)(=O)=O)ccc1Nc1c2ccccc2nc2ccccc12`, the call was inactive.

Take `CCC(C(=O)OCCN(CC)CC)c1ccccc1` (stereo unspecified): the outcome was inactive.

As to `Cc1ccc(Nc2c(F)cccc2Cl)c(CC(=O)O)c1`, the result was inactive.

As for `Nc1ccc(C(=O)Nc2ccccc2N)cc1`, the outcome was inactive.

`COc1c(C)c2c(c(O)c1C/C=C(\C)CCC(=O)O)C(=O)OC2`: the result was inactive.

On to `Cc1nc2n(c(=O)c1CCN1CCC(c3noc4cc(F)ccc34)CC1)CCC[C@H]2O`, for which the outcome was inactive.

For `NC[C@H]1O[C@H](O[C@H]2[C@H](O)[C@@H](O[C@H]3O[C@H](CO)[C@@H](O)[C@H](N)[C@H]3O)[C@H](N)C[C@@H]2N)[C@H](N)[C@@H](O)[C@@H]1O`, the compound was called inactive.

The record behind these values is PubChem BioAssay (NCATS).
